Test results taken from PubChem BioAssay (EPA / NIEHS).
Inconclusive results are not listed. Activity calls are given as the source filed them. Rule for the calls, unless noted: active = hit-call score of the fitted dose curve at least 0.9, where 1 is the maximum; inactive = score below 0.9.

Assays:
[1] = ATG_NFI_CIS: Attagene CIS-FACTORIAL HepG2 Assay for human Nuclear Factor I (NFI) (AID 2282989); conditions: HepG2 cis-regulatory reporter, NFI response element transcription; actives raise or lower the signal
Summary of the method: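 Endogenous TF activity in HepG2 cells transiently transfected with cis-element-driven multiplexed reporter units, read 24 h after dosing. Reporter mRNA quantified by RT-PCR, 6-FAM labelling, HpaI digestion and capillary electrophoresis; bidirectional fit versus DMSO.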

[2] = biological target: Myc proto-oncogene protein (Homo sapiens) (UniProt P01106); experiment: ATG_Myc_CIS: Attagene CIS-FACTORIAL HepG2 Assay for human Myelocytomatosis (Myc) Proto-Oncogene Transcription Factor (AID 2282990); conditions: HepG2, Attagene cis-reporter transcription factor activity; actives raise or lower the signal
Myc proto-oncogene protein (Homo sapiens), sequence (P01106 whole entry, looked up): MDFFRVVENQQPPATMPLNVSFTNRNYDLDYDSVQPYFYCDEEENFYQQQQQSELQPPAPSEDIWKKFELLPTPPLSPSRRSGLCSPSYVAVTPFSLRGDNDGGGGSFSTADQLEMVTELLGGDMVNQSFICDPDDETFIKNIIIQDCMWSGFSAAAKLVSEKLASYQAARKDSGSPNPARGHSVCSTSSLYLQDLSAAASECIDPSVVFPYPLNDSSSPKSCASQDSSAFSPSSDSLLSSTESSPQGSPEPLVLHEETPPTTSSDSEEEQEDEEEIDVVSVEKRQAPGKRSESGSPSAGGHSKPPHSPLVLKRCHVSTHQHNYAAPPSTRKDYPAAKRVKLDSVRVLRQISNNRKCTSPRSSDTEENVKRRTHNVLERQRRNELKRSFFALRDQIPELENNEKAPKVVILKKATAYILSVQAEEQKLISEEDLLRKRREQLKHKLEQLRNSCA
Summary of the method: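 DMSO-normalised, bidirectionally fitted reporter mRNA signal. HepG2 cells transfected with cis reporter constructs, treated 24 h; transcripts detected by RT-PCR, 6-FAM primer extension and CE.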

[3] = ATG_NF_kB_CIS: Attagene CIS-FACTORIAL HepG2 Assay for human Nuclear Factor Kappa B (NF-kB) (AID 2282991); conditions: HepG2 Attagene cis-factorial NF-kB reporter mRNA; actives raise or lower the signal
Summary of the method: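 Multiplexed cis-reporter assay in transiently transfected HepG2. 24 h treatment; RNA isolated, RT-PCR, labelled fragments resolved by CE. DMSO baseline.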

[4] = ATG_NRF2_ARE_CIS: Attagene CIS-FACTORIAL HepG2 Assay for human Nuclear Factor Erythroid 2 Related Factor 2 (NFR2) response to Antioxidant Response Elements (ARE) (AID 2282992); conditions: HepG2 Attagene ARE/NRF2 reporter, transcription factor activity; actives raise or lower the signal;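 for AC50: reporter mRNA level measured by RT-PCR and capillary electrophoresis fluorescence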
Summary of the method: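 Readout: reporter mRNA quantified by RT-PCR plus FAM-labelled primer extension, HpaI digestion and capillary electrophoresis, 24 h after dosing transfected HepG2 cells. Gain or loss of signal is fitted bidirectionally against DMSO baseline.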

[5] = ATG_Oct_MLP_CIS: Attagene CIS-FACTORIAL HepG2 Assay for human Octamer-Binding Transcription Factor (Oct) (AID 2282993); conditions: HepG2 Attagene cis-factorial Oct reporter, mRNA; actives raise or lower the signal
Summary of the method: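 HepG2 cells transiently transfected with cis-element-driven reporter transcription units (endogenous TF activity); 24 h compound exposure. Reporter mRNA quantified by RT-PCR, 6-FAM labelling, HpaI digestion and capillary electrophoresis; bidirectional fit versus DMSO baseline.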

[6] = biological target: Cellular tumor antigen p53 (Homo sapiens) (UniProt P04637); experiment: ATG_p53_CIS: Attagene CIS-FACTORIAL HepG2 Assay for human p53 Transcription Factor (AID 2282994); conditions: HepG2 p53 cis-element reporter, Attagene mRNA; actives raise or lower the signal
Cellular tumor antigen p53 (Homo sapiens), sequence (P04637 whole entry, looked up): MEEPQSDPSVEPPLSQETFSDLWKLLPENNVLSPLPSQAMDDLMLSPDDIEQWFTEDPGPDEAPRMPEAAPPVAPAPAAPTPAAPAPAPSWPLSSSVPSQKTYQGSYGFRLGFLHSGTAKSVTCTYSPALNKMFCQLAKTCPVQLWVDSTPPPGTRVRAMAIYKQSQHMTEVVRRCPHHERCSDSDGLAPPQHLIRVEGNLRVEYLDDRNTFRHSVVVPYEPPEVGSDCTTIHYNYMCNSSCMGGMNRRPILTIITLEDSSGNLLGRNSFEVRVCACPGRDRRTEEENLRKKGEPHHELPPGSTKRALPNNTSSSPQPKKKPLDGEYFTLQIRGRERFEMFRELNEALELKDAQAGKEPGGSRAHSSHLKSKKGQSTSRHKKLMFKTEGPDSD
Summary of the method: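 Read-out: reporter mRNA by RT-PCR plus capillary electrophoresis with fluorescence detection. Human HepG2 liver cells carried transfected multi-reporter cis-element constructs, dosed 24 h. Gain or loss of signal fitted bidirectionally against DMSO control.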

[7] = biological target: human Peroxisome Proliferator-activated Receptor delta (PPARd), PPARD (gene 5467) (UniProt Q03181); experiment: ATG_PPARd_TRANS: Attagene TRANS-FACTORIAL HepG2 Assay for human Peroxisome Proliferator-activated Receptor delta (PPARd) (AID 2283002; active = hit-call score of the fitted dose curve at least 0.9, where 1 is the maximum)
human Peroxisome Proliferator-activated Receptor delta (PPARd), PPARD (gene 5467), sequence (Q03181 whole entry, looked up, the tested form may be a part): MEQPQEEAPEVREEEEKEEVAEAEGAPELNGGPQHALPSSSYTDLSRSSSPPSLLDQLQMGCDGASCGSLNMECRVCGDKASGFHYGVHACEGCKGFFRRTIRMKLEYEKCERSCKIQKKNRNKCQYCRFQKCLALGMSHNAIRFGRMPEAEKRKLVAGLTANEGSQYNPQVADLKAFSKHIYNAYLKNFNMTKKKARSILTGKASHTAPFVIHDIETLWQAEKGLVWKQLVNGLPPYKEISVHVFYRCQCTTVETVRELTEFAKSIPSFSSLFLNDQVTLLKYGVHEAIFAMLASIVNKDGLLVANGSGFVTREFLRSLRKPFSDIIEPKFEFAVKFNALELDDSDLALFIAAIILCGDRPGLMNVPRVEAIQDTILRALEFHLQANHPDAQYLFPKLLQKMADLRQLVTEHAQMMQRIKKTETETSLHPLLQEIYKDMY
Summary of the method: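 Measured quantity: GAL4-UAS reporter transcript induction in HepG2 after 24 h chemical dosing, with NR-Gal4 chimeras supplied by transient transfection. Detection by RT-PCR and capillary electrophoresis; upward fit against DMSO.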

[8] = biological target: human Retinoic Acid Receptor beta (RARb), RARB (gene 5915) (UniProt P10826); experiment: ATG_RARb_TRANS: Attagene TRANS-FACTORIAL HepG2 Assay for human Retinoic Acid Receptor beta (AID 2283004; active = hit-call score of the fitted dose curve at least 0.9, where 1 is the maximum)
human Retinoic Acid Receptor beta (RARb), RARB (gene 5915), sequence (P10826 whole entry, looked up, the tested form may be a part): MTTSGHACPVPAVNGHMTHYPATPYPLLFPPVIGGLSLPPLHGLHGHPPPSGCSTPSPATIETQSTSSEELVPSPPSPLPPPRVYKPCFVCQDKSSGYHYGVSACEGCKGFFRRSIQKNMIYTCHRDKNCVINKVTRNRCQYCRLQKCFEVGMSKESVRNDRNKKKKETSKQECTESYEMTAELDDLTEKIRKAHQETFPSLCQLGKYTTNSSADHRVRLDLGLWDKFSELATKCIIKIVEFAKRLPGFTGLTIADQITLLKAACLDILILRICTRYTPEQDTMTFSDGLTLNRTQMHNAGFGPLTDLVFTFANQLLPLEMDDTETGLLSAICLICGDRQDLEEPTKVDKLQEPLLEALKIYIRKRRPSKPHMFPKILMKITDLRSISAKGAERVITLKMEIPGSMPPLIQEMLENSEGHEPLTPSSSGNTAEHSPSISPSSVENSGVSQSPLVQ
Summary of the method: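 HepG2, transient MRTU transfection, NR–Gal4 chimera, 24 h treatment; RT-PCR plus CE fluorescence detection of reporter mRNA; gain of signal vs DMSO.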

[9] = biological target: Retinoic acid receptor alpha (Homo sapiens) (UniProt P10276); experiment: ATG_RARa_TRANS: Attagene TRANS-FACTORIAL HepG2 Assay for human Retinoic Acid Receptor alpha (RARa) (AID 2283005; active = hit-call score of the fitted dose curve at least 0.9, where 1 is the maximum)
Retinoic acid receptor alpha (Homo sapiens), sequence (P10276 whole entry, looked up, the tested form may be a part): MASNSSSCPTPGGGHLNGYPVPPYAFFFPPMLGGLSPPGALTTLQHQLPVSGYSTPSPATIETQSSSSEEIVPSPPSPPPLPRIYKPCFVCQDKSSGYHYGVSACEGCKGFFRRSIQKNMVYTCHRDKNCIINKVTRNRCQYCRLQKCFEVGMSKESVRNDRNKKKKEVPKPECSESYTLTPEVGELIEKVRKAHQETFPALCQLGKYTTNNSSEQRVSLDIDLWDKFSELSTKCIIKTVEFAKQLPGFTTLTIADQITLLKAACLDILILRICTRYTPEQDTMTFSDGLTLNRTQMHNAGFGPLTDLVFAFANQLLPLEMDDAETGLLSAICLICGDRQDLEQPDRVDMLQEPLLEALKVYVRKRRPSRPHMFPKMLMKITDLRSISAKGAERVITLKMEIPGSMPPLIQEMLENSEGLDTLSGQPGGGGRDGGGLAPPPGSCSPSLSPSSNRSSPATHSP
Summary of the method: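 HepG2 cells transiently transfected with multiple reporter units expressing chimeric RARα-GAL4 fusion, with GAL4-UAS-driven reporters. After 24 h compound exposure, reporter mRNA induction quantified by RT-PCR and capillary electrophoresis with fluorescent labeling; gain-of-signal fitted relative to DMSO control.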

[10] = biological target: Peroxisome proliferator-activated receptor gamma (Homo sapiens) (UniProt P37231); experiment: ATG_PPARg_TRANS: Attagene TRANS-FACTORIAL HepG2 Assay for human Peroxisome Proliferator-activated Receptor-gamma (PPARg) (AID 2283007; active = hit-call score of the fitted dose curve at least 0.9, where 1 is the maximum)
Peroxisome proliferator-activated receptor gamma (Homo sapiens), sequence (P37231 whole entry, looked up): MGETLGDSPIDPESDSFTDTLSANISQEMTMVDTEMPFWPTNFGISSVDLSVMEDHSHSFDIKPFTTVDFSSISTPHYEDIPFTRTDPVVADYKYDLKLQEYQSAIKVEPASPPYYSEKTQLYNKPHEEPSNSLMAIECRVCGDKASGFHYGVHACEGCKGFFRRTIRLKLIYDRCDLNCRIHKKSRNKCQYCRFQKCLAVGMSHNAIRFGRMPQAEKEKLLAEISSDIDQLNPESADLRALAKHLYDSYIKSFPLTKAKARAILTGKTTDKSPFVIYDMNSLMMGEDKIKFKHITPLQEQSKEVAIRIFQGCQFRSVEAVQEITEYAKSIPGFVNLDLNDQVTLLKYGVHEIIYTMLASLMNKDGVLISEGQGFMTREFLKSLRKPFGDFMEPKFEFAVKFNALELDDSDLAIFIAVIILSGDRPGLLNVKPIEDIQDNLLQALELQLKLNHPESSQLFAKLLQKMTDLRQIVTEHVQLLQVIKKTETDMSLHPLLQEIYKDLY
Summary of the method: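 Human hepatoma HepG2, transient MRTU transfection, 24 h treatment. mRNA reporter signal by RT-PCR plus capillary electrophoresis, fluorescence detection; fitted for increase over DMSO negative control.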

[11] = biological target: Nuclear receptor subfamily 1 group I member 2 (Homo sapiens) (UniProt O75469); experiment: ATG_PXR_TRANS: Attagene TRANS-FACTORIAL HepG2 Assay for human Pregnane X Receptor (PXR) (AID 2283008; active = hit-call score of the fitted dose curve at least 0.9, where 1 is the maximum)
Nuclear receptor subfamily 1 group I member 2 (Homo sapiens), sequence (O75469 whole entry, looked up, the tested form may be a part): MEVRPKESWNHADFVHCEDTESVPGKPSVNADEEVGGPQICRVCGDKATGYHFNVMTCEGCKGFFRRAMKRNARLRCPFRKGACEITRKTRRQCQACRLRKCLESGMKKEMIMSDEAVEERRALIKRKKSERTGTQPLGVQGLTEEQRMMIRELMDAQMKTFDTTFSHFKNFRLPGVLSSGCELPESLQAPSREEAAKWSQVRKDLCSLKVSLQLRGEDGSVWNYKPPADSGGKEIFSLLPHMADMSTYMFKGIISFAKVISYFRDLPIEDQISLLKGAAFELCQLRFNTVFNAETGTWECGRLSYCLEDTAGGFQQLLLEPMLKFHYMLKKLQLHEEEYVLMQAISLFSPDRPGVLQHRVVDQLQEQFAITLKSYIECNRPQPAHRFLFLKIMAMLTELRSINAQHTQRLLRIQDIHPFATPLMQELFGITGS
Summary of the method: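 Trans-factorial format: exogenous NR-Gal4 fusion activity, not endogenous factor, in transfected human HepG2 liver cells. After 24 h dosing, RNA isolated, reverse-transcribed, amplified and resolved by capillary electrophoresis; induction scored versus DMSO.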

[12] = biological target: human Retinoic Acid Receptor gamma (RARg), RARG (gene 5916) (UniProt P13631); experiment: ATG_RARg_TRANS: Attagene TRANS-FACTORIAL HepG2 Assay for human Retinoic Acid Receptor gamma (RARg) (AID 2283009; active = hit-call score of the fitted dose curve at least 0.9, where 1 is the maximum)
human Retinoic Acid Receptor gamma (RARg), RARG (gene 5916), sequence (P13631 whole entry, looked up, the tested form may be a part): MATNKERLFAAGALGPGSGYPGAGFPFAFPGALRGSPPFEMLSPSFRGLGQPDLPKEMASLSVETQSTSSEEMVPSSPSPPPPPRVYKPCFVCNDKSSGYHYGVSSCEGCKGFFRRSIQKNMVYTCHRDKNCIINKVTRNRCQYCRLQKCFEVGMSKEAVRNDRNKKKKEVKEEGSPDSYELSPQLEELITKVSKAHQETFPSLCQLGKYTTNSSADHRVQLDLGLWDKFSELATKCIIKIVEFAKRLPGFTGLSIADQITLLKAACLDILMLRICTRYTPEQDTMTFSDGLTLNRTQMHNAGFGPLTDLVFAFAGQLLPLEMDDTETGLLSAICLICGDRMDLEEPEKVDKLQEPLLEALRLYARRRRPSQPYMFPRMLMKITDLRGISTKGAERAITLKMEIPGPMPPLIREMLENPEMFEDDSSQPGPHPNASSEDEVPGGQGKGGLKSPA
Summary of the method: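 Gain-of-signal relative to DMSO is reported from fluorescent capillary electrophoresis of RT-PCR reporter products. These came from HepG2 cells expressing transfected RARg-GAL4 chimeras with UAS reporters, harvested 24 h after dosing.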

[13] = biological target: human Peroxisome Proliferator-activated Receptor alpha (PPARa), PPARA (gene 5465) (UniProt Q07869); experiment: ATG_PPARa_TRANS: Attagene TRANS-FACTORIAL HepG2 Assay for human Peroxisome Proliferator-activated Receptor alpha (PPARa) (AID 2283001; active = hit-call score of the fitted dose curve at least 0.9, where 1 is the maximum;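 for AC50: potency for gain of reporter signal over DMSO so agonist or activator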)
human Peroxisome Proliferator-activated Receptor alpha (PPARa), PPARA (gene 5465), sequence (Q07869 whole entry, looked up, the tested form may be a part): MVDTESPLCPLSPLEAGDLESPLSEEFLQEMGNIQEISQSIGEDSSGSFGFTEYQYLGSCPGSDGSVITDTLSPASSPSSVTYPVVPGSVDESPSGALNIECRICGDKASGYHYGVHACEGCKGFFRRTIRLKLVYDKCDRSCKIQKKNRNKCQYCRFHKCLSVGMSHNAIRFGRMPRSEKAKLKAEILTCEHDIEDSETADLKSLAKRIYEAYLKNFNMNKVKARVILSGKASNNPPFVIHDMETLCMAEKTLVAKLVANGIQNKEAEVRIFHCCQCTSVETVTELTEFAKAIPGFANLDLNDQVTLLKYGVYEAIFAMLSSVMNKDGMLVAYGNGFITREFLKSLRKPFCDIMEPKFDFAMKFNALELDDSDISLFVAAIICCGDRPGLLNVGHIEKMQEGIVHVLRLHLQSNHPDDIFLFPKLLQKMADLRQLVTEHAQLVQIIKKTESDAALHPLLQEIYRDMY
Summary of the method: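 Exposure: 24 h, transiently transfected HepG2 cells. Endpoint: GAL4-UAS reporter mRNA, RT-PCR with capillary electrophoresis fluorescence. Baseline: DMSO; increases fitted.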

[14] = biological target: human RAR-related Orphan Receptor beta (RORb), RORB (gene 6096) (UniProt Q92753); experiment: ATG_RORb_TRANS: Attagene TRANS-FACTORIAL HepG2 Assay for human RAR-related Orphan Receptor beta (RORb) (AID 2283010; active = hit-call score of the fitted dose curve at least 0.9, where 1 is the maximum)
human RAR-related Orphan Receptor beta (RORb), RORB (gene 6096), sequence (Q92753 whole entry, looked up, the tested form may be a part): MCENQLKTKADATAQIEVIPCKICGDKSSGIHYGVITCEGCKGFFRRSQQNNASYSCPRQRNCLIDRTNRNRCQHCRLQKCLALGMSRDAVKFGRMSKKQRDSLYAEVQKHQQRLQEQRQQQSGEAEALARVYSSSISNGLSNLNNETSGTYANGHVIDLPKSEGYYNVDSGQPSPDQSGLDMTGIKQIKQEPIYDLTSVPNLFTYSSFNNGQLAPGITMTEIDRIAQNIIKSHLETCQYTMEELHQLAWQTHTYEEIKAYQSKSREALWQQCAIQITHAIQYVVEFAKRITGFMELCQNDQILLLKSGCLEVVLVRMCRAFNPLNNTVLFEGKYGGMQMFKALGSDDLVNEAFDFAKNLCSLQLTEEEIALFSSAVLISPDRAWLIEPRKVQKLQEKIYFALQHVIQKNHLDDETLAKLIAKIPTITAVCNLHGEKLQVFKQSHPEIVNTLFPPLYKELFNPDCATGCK
Summary of the method: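 Multiplexed transcription-factor reporter assay: HepG2 cells transiently carrying NR-Gal4/GAL4-UAS constructs, 24 h treatment, mRNA quantified by RT-PCR plus capillary electrophoresis fluorescence; activity scored as induction over DMSO.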

Measured: AC50

CCCCCCCC(=O)OCCCCCC
not listed: [13] | [14]
inactive: all other assays above

CCCCCCCCCC(C)C=O (configuration not stated)
active: [4] 100 µM | [13] 27.5 µM | [10] 18.5 µM
not listed: [7] | [8] | [9] | [14]
inactive: all other assays above

COC(CC(C)CCCC(C)(C)O)OC (configuration not stated)
not listed: [7] | [10] | [12] | [14]
inactive: all other assays above

CCCCCCOC(=O)C(C)C
inactive: [1] | [2] | [3] | [4] | [5] | [6] | [13] | [10]

CC(C)CC(C)CC(O)CC(C)C (configuration not stated)
active: [4] 100 µM
not listed: [7] | [8] | [14]
inactive: all other assays above

COS(=O)(=O)O
inactive: [1] | [2] | [3] | [4] | [5] | [6] | [13] | [11]

FC(F)(F)COCC(F)(F)F
not listed: [7] | [8] | [12]
inactive: all other assays above

CCOC(=O)c1ccc(N)cc1
not listed: [7] | [8] | [9] | [12] | [14]
inactive: all other assays above

O=C(O)c1cc(C(=O)O)cc([N+](=O)[O-])c1
not listed: [7] | [9] | [10] | [12] | [14]
inactive: all other assays above

O=C(O)CNc1ccccc1
not listed: [7] | [11]
inactive: all other assays above

COc1cc(CCC(C)=O)ccc1O
not listed: [7] | [8] | [11] | [12] | [14]
inactive: all other assays above

O=C(CS)OCCOC(=O)CS
inactive: [1] | [2] | [5] | [13] | [10] | [14]
active: [3] 43.8 µM | [4] 148 µM | [6] 100 µM

CC1=NN(c2ccc(S(=O)(=O)O)cc2)C(=O)C1
not listed: [7] | [10] | [14]
inactive: all other assays above

COc1ccc(CCC(C)=O)cc1
not listed: [7] | [8] | [9] | [12]
inactive: all other assays above

CC=Cc1ccc(OC)c(OC)c1
active: [11] 27.6 µM
not listed: [7] | [8] | [9] | [12] | [14]
inactive: all other assays above

COC(=O)c1cccnc1
not listed: [7] | [9] | [10] | [11]
inactive: all other assays above

O=C(Nc1ccc2c(c1)Cc1ccccc1-2)C(F)(F)F
active: [4] 24.8 µM | [5] 24.5 µM | [11] 27.7 µM
not listed: [7] | [8] | [12] | [14]
inactive: all other assays above

CCCC(C)=O
not listed: [8] | [10] | [11] | [13]
inactive: all other assays above

C[C@H](CCC(=O)NCC(=O)O)[C@H]1CC[C@H]2[C@@H]3[C@H](O)C[C@@H]4C[C@H](O)CC[C@]4(C)[C@H]3C[C@H](O)[C@]12C
not listed: [7] | [11] | [12] | [13]
inactive: all other assays above

CC1C2CC(CC2C2CCCC(O)C2)C1(C)C (configuration not stated)
active: [11] 14.3 µM
not listed: [8] | [9] | [13] | [14]
inactive: all other assays above

CCC(=O)O[C@@H]1C[C@H]2CC[C@]1(C)C2(C)C
not listed: [7] | [10] | [11] | [13]
inactive: all other assays above

COc1ccc(N)c([N+](=O)[O-])c1
not listed: [8] | [9] | [11] | [12] | [13]
inactive: all other assays above
